The list is not random: actives were taken first. Their share in the collection is about 27%.
sEH activator = soluble epoxide hydrolase activators, primary screen, biochemical, human sEH; Bifunctional epoxide hydrolase 2 (Homo sapiens), P34913; activation, % at 2 µM; 91,000 tested, 0.04% active; purified human sEH enzymatic activity, activator screen; in the data active means activation above about 37%
Target sequence (P34913 whole entry, looked up): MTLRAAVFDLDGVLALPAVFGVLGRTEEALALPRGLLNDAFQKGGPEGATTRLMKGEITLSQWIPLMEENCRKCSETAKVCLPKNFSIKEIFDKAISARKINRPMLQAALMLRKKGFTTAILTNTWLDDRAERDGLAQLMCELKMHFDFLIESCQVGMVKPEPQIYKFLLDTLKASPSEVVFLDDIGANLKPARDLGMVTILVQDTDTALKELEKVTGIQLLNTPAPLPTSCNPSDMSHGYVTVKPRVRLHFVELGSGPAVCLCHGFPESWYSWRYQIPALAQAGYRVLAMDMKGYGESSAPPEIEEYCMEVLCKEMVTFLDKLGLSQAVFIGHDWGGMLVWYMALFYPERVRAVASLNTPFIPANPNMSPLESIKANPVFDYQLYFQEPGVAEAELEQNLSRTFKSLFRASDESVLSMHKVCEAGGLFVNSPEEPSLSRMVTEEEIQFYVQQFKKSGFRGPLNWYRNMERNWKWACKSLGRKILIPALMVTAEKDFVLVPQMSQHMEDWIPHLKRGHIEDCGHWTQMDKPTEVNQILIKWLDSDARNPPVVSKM
CYP2C19 inhib = blockers of cytochrome P450 2C19 activity – biochemical, luminescence, ADME assay, primary screen. 96,000 tested, 21% active. inhibition, % at 5 µM. P33261. AID 778, 2007. CYP2C19 Supersomes, luciferin-H EGE luminescence, 30 min;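 active means CYP2C19 inhibition above a set limit at 5 µM in the primary screen, cut at about 50% in these data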
CYP2C9 inhib = blockers of cytochrome P450 2C9 activity – biochemical, luminescence, ADME assay, primary screen; P11712; CYP2C9 Supersomes, luciferin-H conversion; inhibition, % at 5 µM; 96,000 tested, 20% active; AID 777, 2007;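 active means blocking of liver enzyme CYP2C9 beyond about 50% at 5 µM, limit read from the data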
CYP2C19 act = human CYP2C19 activators, primary screen, biochemical, luminescence | recombinant CYP2C19, luciferin-H EGE luminescence; active compounds read high; 0 = fully inhibited enzyme, 1 = untreated enzyme | Cytochrome P450 2C19 (Homo sapiens), P33261 | activation factor at 5 µM | AID 1025, 2008 | 96,000 tested, under 10 active;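 active means activation factor of at least 2 at 5 µM in the primary screen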
sEH inhibitor = soluble epoxide hydrolase inhibitors, primary screen, biochemical, human sEH; Bifunctional epoxide hydrolase 2 (Homo sapiens), P34913; recombinant human sEH enzymatic activity assay; inhibition, % at 2 µM; 91,000 tested, 0.34% active; AID 707, 2007; in the data active means inhibition above about 80%
CYP2C9 act = human CYP2C9 activators, primary screen, biochemical, luminescence; activation factor at 5 µM; recombinant CYP2C9, luciferin-H conversion; active compounds read high; factor 1 = untreated enzyme, 0 = blocked; 96,000 tested, 1.4% active;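 active means activation factor of 2 or more for CYP2C9 at a 5 µM dose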
Each line names hits and unclear results; the compound was inactive in the other large screens.

C=CCc1cccc2cc(C(=O)NC(C)(C)C)c(=O)oc12	CYP2C19 inhib 65, CYP2C9 inhib 55
CCn1c(-c2ccc(F)cc2)cnc1SCC(=O)N1CCCCC1C (stereo unspecified)	CYP2C19 inhib 63
O=C1CC(C(=O)Nc2cccc3ccccc23)C2(CCCC2)O1 (stereo unspecified)	none
O=C(COC(=O)c1ccccn1)Nc1cc(Cl)ccc1Cl	none (no result: sEH activator, sEH inhibitor)
COc1ccc(NC(=O)C2C3C=CC(C3)C2C(=O)NCc2ccco2)cc1 (stereo unspecified)	CYP2C19 inhib 66.9
CCOC(=O)N1CCN(S(=O)(=O)c2ccc(F)c(C(=O)Nc3cccc(C)c3C)c2)CC1	none
O=[N+]([O-])c1cccnc1N1CCC(c2cc(-c3ccc(Cl)cc3)n[nH]2)CC1	none
COC(=O)c1ccc(-c2nc(-c3cccs3)no2)cc1	CYP2C19 inhib 91
CCn1c(SCC(=O)Nc2nc(C)cs2)nnc1C(NC(=O)c1ccccc1Cl)C(C)C (stereo unspecified)	CYP2C19 inhib 52
Cc1ccc(-c2ccc(/C=N\NC(=O)C3C(=O)NCC3c3ccccc3)o2)cc1Cl (stereo unspecified)	CYP2C9 inhib 50
COc1cc(NC(=O)CC2NCCNC2=O)cc(OC)c1 (stereo unspecified)	none
COc1ccc(OC)c(/C=N/N(C)c2ccccc2)c1	CYP2C19 inhib 67, CYP2C9 inhib 56
COc1cccc(Cn2nnc(C(=O)NCCc3ccc(Cl)cc3)c2N)c1	none
Cc1cc(CCN2CCC(=O)NC2=O)ccc1OC(C)C	CYP2C19 inhib 51.2
CSc1nc(-c2ccco2)cc(-c2ccccc2)c1C#N	CYP2C9 inhib 65.7
COc1ccc(-n2nnnc2SCC(=O)Nc2nc3c(s2)CCCC3)cc1	none
CCN(CC)S(=O)(=O)c1cccc(NC(=O)Nc2cccc(C(F)(F)F)c2)c1	none
CCc1ccc(OCCNC(=O)c2cccs2)cc1	CYP2C9 inhib 74
COc1ccccc1C(c1nnnn1C1CCCC1)N1CCN2CCCC2C1 (stereo unspecified)	CYP2C9 inhib 85
COC(=O)C1=C(N)OC2=C(C(=O)CC(C)(C)C2)C1c1cccs1 (stereo unspecified)	CYP2C19 inhib 72.9, CYP2C9 inhib 80.9 (no result: sEH activator, sEH inhibitor)
O=C(CSc1nc2ccccc2c(=O)n1CC1CCCO1)NCC1CCCO1 (stereo unspecified)	none
Cc1sc(-c2ccncc2)nc1OC(=O)c1cc(Cl)cc(Cl)c1	CYP2C19 inhib 53, CYP2C9 inhib 68
CC(C)Cn1c(=O)c2c(c3ccccc31)OC(C)C(=O)N2 (stereo unspecified)	none (no result: CYP2C19 inhib, CYP2C9 inhib, CYP2C19 act, CYP2C9 act)
O=C(c1cc(-c2ccco2)on1)N1CCc2ccccc2C1	none (no result: sEH activator, sEH inhibitor)
CN(C)S(=O)(=O)N(CC(=O)N(Cc1ccccc1)Cc1ccccc1)c1ccccc1	CYP2C19 inhib 81.2, CYP2C9 inhib 85.1
COC(=O)c1[nH]c2cc(OC)ccc2c1NC(=O)CN1CCN(c2cccc(C)c2)C(C)C1 (stereo unspecified)	none (no result: sEH activator, sEH inhibitor)
COc1ccc(Cl)cc1Nc1nc(-c2sc(NC(=O)c3ccccc3)nc2C)cs1	CYP2C9 inhib 68
O=C(NCCN1CCOCC1)c1cccs1	none
CC12CCC(C(=O)NCc3ccc(Cl)cc3)(OC1=O)C2(C)C (stereo unspecified)	CYP2C19 inhib 83.6
Cc1cc(C)nc(/N=C(/NC(=O)Nc2cccc(Cl)c2)Nc2ccccc2)n1	none
CN(CCO)C(=O)CCC(=O)Nc1ccc(S(N)(=O)=O)cc1	none
CCN(CC)S(=O)(=O)c1cc(Br)ccc1OC	CYP2C19 inhib 98, CYP2C9 act 2.5 (no result: sEH activator, sEH inhibitor)
Cn1c(SCC(=O)c2ccc3c(c2)Cc2ccccc2-3)nnc1-c1ccccc1	none
O=S(=O)(c1ccc(-c2nc3ccccc3s2)cc1)N1CCCC1	CYP2C9 inhib 77
FC(F)(F)c1nc2nncn2c2c1CCCCC2	none
CCOC(=O)c1c(NC(=O)CSc2nnc(Cc3ccccc3)o2)sc(C)c1C	none (no result: CYP2C19 inhib, CYP2C9 inhib, CYP2C19 act, CYP2C9 act)
COc1ccc(OC)c(NC(=O)CCC(=O)Nc2nnc(C(F)(F)F)s2)c1	CYP2C9 inhib 74
O=C(COC(=O)c1ccc(Br)o1)NCCCc1ccccc1	CYP2C9 inhib 71 (no result: sEH activator, sEH inhibitor)
O=C(/C=C\Nc1cccc(F)c1)c1cccs1	CYP2C19 inhib 55.3
CN(C)c1nc(OCCNC(=O)COc2ccc(Cl)cc2Cl)nc(N2CCOCC2)n1	CYP2C9 inhib 81.6
Oc1ccc(N2CCN(C(c3ccccn3)c3nnnn3C3CCCC3)CC2)cc1 (stereo unspecified)	none (no result: CYP2C19 inhib, CYP2C9 inhib, CYP2C19 act, CYP2C9 act)
N/C(=N\OC(=O)C(c1ccccc1)c1ccccc1)c1ccccn1	none (no result: CYP2C19 inhib, CYP2C9 inhib, CYP2C19 act, CYP2C9 act)
c1ccc(OCc2nn3c(-c4ccncc4)nnc3s2)cc1	CYP2C19 inhib 99, CYP2C9 inhib 80 (no result: sEH activator, sEH inhibitor)
O=C(Cn1nnc(-c2cccc(C(F)(F)F)c2)n1)N1CCCCCC1	CYP2C19 inhib 57, CYP2C9 act 4.2
CN=C1SC(CC(=O)Nc2cc(Cl)ccc2Cl)C(=O)N1C (stereo unspecified)	CYP2C19 inhib 60
COCCCn1c(SCC(=O)NC2CCCC2)nnc1-c1ccco1	none
COc1ccc(-n2nnc3c(=O)n(C/C=C/c4ccccc4)cnc32)cc1	none
COc1cccc(OCCSc2nc(N)cc(N)n2)c1	none
Fc1ccc(Oc2cc(N3CCOCC3)nc(-c3ccccc3)n2)c(F)c1	none
CC1CCC/C(=N\NC(=S)NCc2ccccc2)C1 (stereo unspecified)	CYP2C19 inhib 82.0, CYP2C9 inhib 85.2
COc1ccc(CC(=O)n2nc(-c3ccccc3)nc2NCc2ccco2)cc1	CYP2C9 inhib 56.0
Cc1cc(C(=O)Nc2ccccc2C(F)(F)F)no1	none
CO/N=C(/CNC(=O)c1ccc(Cl)cc1Cl)c1ccc(Cl)cc1	CYP2C19 inhib 62
CC(C)Cc1cc(C(=O)N2CCN(c3ccc(F)cc3)CC2)no1	CYP2C19 inhib 76, CYP2C9 inhib 65 (no result: sEH activator, sEH inhibitor)
COc1ccc(C(=O)CSc2nnc(-c3ccccc3)o2)cc1	none
Cc1cc(C)nc(NC2=NCC(=O)N2c2ccc(F)c(Cl)c2)n1	none
Cc1ccc(C(=O)COC(=O)CNC(=O)COc2ccccc2C)cc1C	CYP2C9 act 2.4
c1ccc(Cn2nnnc2C(c2cccs2)N2CCOCC2)cc1 (stereo unspecified)	CYP2C19 inhib 63 (no result: sEH activator, sEH inhibitor)
CCCCCCN1CC(O)=C(c2nc3ccccc3[nH]2)C1=N	CYP2C19 inhib 59, CYP2C9 inhib 90 (no result: sEH activator, sEH inhibitor)
COc1ccc(S(=O)(=O)N(C)CC(=O)N2CCCCCC2)cc1OC	none
CC(C)NS(=O)(=O)c1ccc(OCC(=O)NCc2cccnc2)cc1	none
O=P(Cc1ccncc1)(c1ccccc1)c1ccccc1	CYP2C19 inhib 59.6
